We go through 26 compounds from PubChem BioAssay (NCATS).

SMILES strings stand for the structures. Values joined by “and” are separate entries in the source; they are usually repeats but may differ in a detail not shown here. Equal entries are not always repeated. A number with no mark means an inactive call. Results filed as inconclusive are left out. Active and inactive are the calls of the source. Calls follow the shape of the dose curve; as a rule, active = well fitted curve in the direction sought with a large enough effect; inconclusive = small, poorly fitted or top-dose-only effect, or another doubt; inactive = no such curve, though single readings can be large; an effect the other way counts as inactive or inconclusive.

One test is described as follows: qHTS for Inflammasome Signaling Inhibitors: IL-1-beta AlphaLISA screen against the NCATS CANVASS Library (AID 1347379).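 Also: human THP-1 cells primed with LPS then triggered with ATP.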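 As to Potency: secreted IL-1B measured as AlphaLISA emission at 615 nm; potency is read from the fitted curve at half-maximal effect.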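 As to activity change, negative = inhibition: secreted IL-1B measured as AlphaLISA emission at 615 nm; % is scaled to controls: 0 for no effect and ±100 for the full control effect; lower signal means less IL-1B release which is the wanted effect.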 The settings on record: THP-1 LPS/ATP, IL-1B AlphaLISA secretion, 16 h; series mostly up to 57.5 µM; activity change, negative = inhibition: at the top concentration; outcome: at the top concentration. In outline:
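THP-1 cells pretreated 1 hr with compound (up to 57.5 uM final), then stimulated with LPS (250 ng/mL final) and ATP (1.25 mM final). Secreted IL-1B measured by AlphaLISA after 16 hr; glyburide as positive control.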
In the case of `C=C1C(=O)O[C@H]2[C@H]1CCC(C)=C1CC[C@@](C)(O)[C@@H]12`, the Potency was 9.68 µM (active).

Take `C/C(=C\[C@H](C)C(=O)/C=C/CC1CC(=O)NC(=O)C1)[C@@H]1OC(=O)CCCC/C=C/[C@H](O)[C@@H](O)[C@@H]1C`: the Potency is 21.7 µM (active).

Consider `COc1ccc([C@@H]2c3cc4c(cc3C[C@H](C)C2C)OCO4)cc1OC` (stereo not given in full), for which the compound was classed as inactive.

`C[C@H]1CCC2(OC1)O[C@H]1C[C@H]3[C@@H]4CC(=O)[C@]5(O)C[C@H](O)CC[C@@]5(C)[C@H]4CC[C@@]3(C)[C@H]1[C@H]2C` (stereo not given in full): the Potency is 24.3 µM (active).

Regarding `C/C1=C/[C@@H](C)[C@H](O)C/C=C/CC/C=C/C(=O)O[C@@H]1[C@H](C)C(=O)CCCC1CC(=O)NC(=O)C1`, the “activity change, negative = inhibition” value is -17.7%.

For the compound `C=C1C[C@H]2O[C@@H]3[C@@H]4[C@H](CC[C@@](C)(O)[C@@H]42)[C@H](C)COC3(C)[C@@H](OC(=O)CCCCCCC)CC1=O` (stereo not given in full), the Potency is 19.3 µM (active).

Another test can be described thus: qHTS for Antimalaria activity screened against the NCATS CANVASS Library (AID 1347380). Also: nearly all actives have a fitted effect of over 40% in size. Also: potency is read from the fitted curve at half-maximal effect.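 As to activity change, negative = inhibition: Plasmodium falciparum strain Dd2 asexual parasites grown in red blood cells.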 The settings on record: P. falciparum Dd2 growth, SYBR Green fluorescence, 72 h; series mostly up to 28.7 µM; activity change, negative = inhibition: at the top concentration. Summed up:
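Dd2 strain, infected erythrocytes 2.5% Hct final / 0.3% parasitemia. 11-pt qHTS titration, 72 h, 37C, 5% O2, 5% CO2. Lysis buffer + SYBR Green, 18 h, fluorescence 485/535 nm.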
For the compound `O[C@H]1C=C2[C@H]3CN(Cc4cc5c(cc43)OCO5)[C@H]2C[C@@H]1O`, the Potency was 5.29 µM (active).

Consider `CC[C@@H](c1cc(OC)c(OC)cc1OC)[C@H](C)[C@@H](/C(C)=C/c1cc(OC)c(OC)cc1OC)c1cc(OC)c(OC)cc1OC`, for which the Potency is 747 nM (active) and 1.88 µM (active).

Take `C/C=C/c1cc2c(c(=O)o1)C(=O)[C@@H](O)[C@H](C)O2`: the “activity change, negative = inhibition” value was -64.7%.

As to `COc1cc2oc3ccccc3c(=O)c2cc1OC`, the Potency is 0.0049 µM (active).

For `O=C1CCC(=O)N(O)CCCCCNC(=O)CCC(=O)N(O)CCCCCNC(=O)CCC(=O)N(O)CCCCCN1`, the Potency was 4.72 µM (active).

For `C=C1C[C@H]2O[C@@H]3[C@@H]4[C@H](CC[C@@](C)(O)[C@@H]42)[C@H](C)COC3(C)[C@@H](OC(=O)CCCCCCC)C[C@H]1O` (stereo not given in full), the Potency is 0.0059 µM (active).

In the case of `COc1cc(C2C3=C(Cc4cc5c(cc42)OCO5)C(=O)OC3)cc(OC)c1OC` (stereo not given), the Potency is 9.41 µM (active).

In the case of `CO[C@@H]1[C@H](O)[C@@H](C)O[C@@H](OC[C@@H]2C(C)OC(=O)/C=C/[C@H](C)C(O[C@@H]3O[C@H](C)CC4(OC(=O)O[C@@H]4C)C3O)[C@@H](C)CC(C)C(=O)/C=C/[C@H]3OC23)[C@@H]1OC` (stereo not given in full), the Potency was 14.9 µM (active).

In the case of `CC1=C[C@H]2[C@H]3C(=O)C(c4ccc(O)cc4)=C[C@@]3(c3ccc(O)cc3)[C@@H]1C(=O)[C@]2(C)O`, the Potency is 0.0019 µM (active).

Regarding `C/C(=C\[C@H](C)C(=O)/C=C/CC1CC(=O)NC(=O)C1)[C@@H]1OC(=O)CCCC/C=C/[C@H](O)[C@@H](O)[C@@H]1C`, the “activity change, negative = inhibition” value was -66.6%.

On to `CC[C@@H]1[C@H](C)[C@H](c2cc(OC)c(OC)cc2OC)[C@@H](C)[C@H](c2cc(OC)c(OC)cc2OC)[C@]12C=C(OC)C(=O)C=C2OC`, for which the Potency is 2.98 µM (active).

On to `C/C1=C/[C@@H](C)[C@H](O)C/C=C/CC/C=C/C(=O)O[C@@H]1[C@H](C)C(=O)CCCC1CC(=O)NC(=O)C1`, for which the “activity change, negative = inhibition” value is -15.3%.

A short description of a further test: Inflammasome Signaling qHTS Counterscreen: IL-1-beta AlphaLISA counterscreen against the NCATS CANVASS Library (AID 1347381).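 Also: cell-free check with purified IL-1β in medium and no THP-1 cells; 0% is about no effect.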 The settings on record: Purified IL-1beta AlphaLISA signal interference counterscreen; series mostly up to 57.5 µM; activity change, negative = inhibition: at the top concentration. Summed up:
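Cell-free interference check: compounds added to medium spiked with 4 pg purified IL-1β. Anti-IL-1β acceptor beads (6 ug/mL) with 0.6 nM biotinylated antibody added for 1 h at RT, then streptavidin donor beads (24 ug/mL) for 30 min in the dark. AlphaLISA read at 680/615 nm.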
For the compound `O[C@H]1C=C2[C@H]3CN(Cc4cc5c(cc43)OCO5)[C@H]2C[C@@H]1O`, the “activity change, negative = inhibition” value was 7.82%.

On to `CC[C@@H](c1cc(OC)c(OC)cc1OC)[C@H](C)[C@@H](/C(C)=C/c1cc(OC)c(OC)cc1OC)c1cc(OC)c(OC)cc1OC`, for which the compound was called inactive.

As to `C/C=C/c1cc2c(c(=O)o1)C(=O)[C@@H](O)[C@H](C)O2`, the “activity change, negative = inhibition” value is -5.16%.

Regarding `CN1CCc2cc3c(c4c2C1(C)C(=O)c1cc(O)ccc1-4)OCO3` (stereo not given), the “activity change, negative = inhibition” value was -5.84%.

Regarding `COc1cc2c(cc1OC)[C@@H](c1ccc3c(c1)OCO3)C(C)[C@@H](C)C2=O` (stereo not given in full), the “activity change, negative = inhibition” value was 0.944%.

Take `COc1cc2oc3ccccc3c(=O)c2cc1OC`: the “activity change, negative = inhibition” value is -1.01% [at 114 µM].

Regarding `COC(=O)[C@@]1(C)CCC[C@]2(C)c3cc(OC)ccc3CC[C@@H]12`, the “activity change, negative = inhibition” value was -6.26%.

On to `COc1cc2ccc(=O)oc2c(O)c1O[C@@H]1O[C@H](CO)[C@@H](O)[C@H](O)[C@H]1O`, for which the “activity change, negative = inhibition” value was -3.31% [at 34.3 µM].

`CC[C@H]1[C@@H](C)[C@@H](c2cc(OC)c(OC)cc2OC)[C@H](C)[C@@H](c2cc(OC)c(OC)cc2OC)[C@@]12C=C(OC)C(=O)C=C2OC`: the “activity change, negative = inhibition” value was -3.06%.

Consider `O=C1CCC(=O)N(O)CCCCCNC(=O)CCC(=O)N(O)CCCCCNC(=O)CCC(=O)N(O)CCCCCN1`, for which the “activity change, negative = inhibition” value is 6.34%.

For the compound `C=C1C[C@H]2O[C@@H]3[C@@H]4[C@H](CC[C@@](C)(O)[C@@H]42)[C@H](C)COC3(C)[C@@H](OC(=O)CCCCCCC)C[C@H]1O` (stereo not given in full), the “activity change, negative = inhibition” value was -0.169%.

As to `CC1=C(C)C(=O)OC(C(C)C2(O)CCC3C4C5OC5C5(O)CC=CC(=O)C5(C)C4CCC32C)C1` (stereo not given), the “activity change, negative = inhibition” value is 5.4%.

In the case of `C[C@H](CCC(O)C(C)(O)CO)[C@@]1(O)CC[C@@]2(C)C3=C(CC[C@@]21C)[C@@]1(C)CCC(OC(=O)CCC(=O)O)C(C)(C)[C@@H]1CC3` (stereo not given in full), the “activity change, negative = inhibition” value is -4.76%.

On to `COc1cc(C2C3=C(Cc4cc5c(cc42)OCO5)C(=O)OC3)cc(OC)c1OC` (stereo not given), for which the “activity change, negative = inhibition” value is -5.11%.

Turning to `CO[C@@H]1[C@H](O)[C@@H](C)O[C@@H](OC[C@@H]2C(C)OC(=O)/C=C/[C@H](C)C(O[C@@H]3O[C@H](C)CC4(OC(=O)O[C@@H]4C)C3O)[C@@H](C)CC(C)C(=O)/C=C/[C@H]3OC23)[C@@H]1OC` (stereo not given in full), the “activity change, negative = inhibition” value is 6.64%.

As to `C=C[C@@](C)(O)CC[C@@H]1[C@@]2(C)CCCC(C)(C)[C@@H]2CC[C@@]1(C)O`, the “activity change, negative = inhibition” value was 5.89%.

As for `COc1ccc([C@@H]2c3cc4c(cc3C(=O)[C@H](C)C2C)OCO4)cc1OC` (stereo not given in full), the “activity change, negative = inhibition” value was 7.99%.

As for `C/C(=C\[C@H](C)C(=O)C[C@H](O)CC1CC(=O)NC(=O)C1)[C@@H]1OC(=O)CCCC/C=C/[C@@H](O)C[C@@H]1C`, the “activity change, negative = inhibition” value is 5.84%.

In the case of `C=C1C(=O)O[C@H]2[C@H]1CCC(C)=C1CC[C@@](C)(O)[C@@H]12`, the “activity change, negative = inhibition” value is -9.91%.

On to `CC[C@@H]1[C@H](C)[C@H](c2cc(OC)c(OC)cc2OC)[C@@H](C)[C@H](c2cc(OC)c(OC)cc2OC)[C@]12C=C(OC)C(=O)C=C2OC`, for which the “activity change, negative = inhibition” value is -7.96%.

In the case of `C[C@H]1CCC2(OC1)O[C@H]1C[C@H]3[C@@H]4CC(=O)[C@]5(O)C[C@H](O)CC[C@@]5(C)[C@H]4CC[C@@]3(C)[C@H]1[C@H]2C` (stereo not given in full), the “activity change, negative = inhibition” value is -11.8%.

For the compound `C/C1=C/[C@@H](C)[C@H](O)C/C=C/CC/C=C/C(=O)O[C@@H]1[C@H](C)C(=O)CCCC1CC(=O)NC(=O)C1`, the “activity change, negative = inhibition” value was 11.3%.
